Experimental data from PubChem BioAssay AID2006 (Sanford-Burnham Center for Chemical Genomics, 2009).
Out of some 290,000 compounds screened, about 1,000 (0.34%) were called active. The sample holds actives, similar compounds and a random draw of the others, so the mix is not that of the screen. Rule as the data show it: active = inhibition above about 50% (passing the limit was not always enough); inconclusive = no clear call, values can overlap the other calls.

Biological target: SUMO-conjugating enzyme UBC9 (Homo sapiens) (UniProt P63279)
Sequence (P63279 whole entry, looked up): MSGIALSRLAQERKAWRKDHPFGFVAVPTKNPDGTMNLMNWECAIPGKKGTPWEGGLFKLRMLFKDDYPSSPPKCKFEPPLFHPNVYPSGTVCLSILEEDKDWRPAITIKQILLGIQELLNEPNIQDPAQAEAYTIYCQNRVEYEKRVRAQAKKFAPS
Assay: inhibitors of in vitro SUMOylation cascade, primary screen, biochemical, HTRF, uHTS (AID 2006)
Settings: HTRF SUMOylation assay, SAE1/SAE2 + UBC9, in vitro, at 35 µM, stronger effect = higher value

SMILES | inhibition | inhibition (average of repeat tests) [%]
COC(=O)c1ccc(CNC(=O)c2ccc3oc(C(C)C)nc3c2)cc1 | 9.1% (inactive) | –
O=C(N/N=C/c1cccc(OCc2ccccc2)c1)c1ccc(Br)o1 | 4.8% (inactive) | –
O=C(CC1NCCc2ccccc21)Nc1cccc(Cl)c1 (centres undefined) | -5.3% (inactive) | –
Cc1ccnc(NS(=O)(=O)c2ccc(NC(=O)c3oc4ccc(F)cc4c3C)cc2)n1 | 15.4% (inactive) | –
COC(=O)c1nc2n(n1)C(c1ccc([N+](=O)[O-])cc1)C(C(=O)Nc1ccc(Cl)cc1)=C(C)N2 (centres undefined) | 56.7% (active) | 44.5
CCc1ccc(-c2nc(SCC(=O)NC3CCCC3)n[nH]2)cc1 | -14.4% (inactive) | –
CNC(=S)N/N=C/c1ccc(OCc2ccccc2)c(Br)c1 | 11.3% (inactive) | –
CC(C)(C)C(=O)Nc1ccc(-c2cn3cccnc3n2)cc1 | 37.2% (inactive) | –
COc1cccc(C(=O)c2cc3ccc(O)cc3oc2=O)c1 | 16.5% (inactive) | –
COCCOC(=O)C1=C(C)Nc2nc(C)nn2C1c1ccccc1 (centres undefined) | -5% (inactive) | –
CC(C)c1nnc(NC(=O)CCC(=O)N2CCN(c3cccc(Cl)c3)CC2)s1 | 1.4% (inactive) | –
O=C1Nc2cc(C(=O)N3CCC(N4CCCCC4)CC3)ccc2S/C1=C\c1ccccc1 | 10.8% (inactive) | –
COc1ccc(CN2CC(C(=O)NCCc3ccc(Cl)cc3)CC2=O)cc1 (centres undefined) | 10.3% (inactive) | –
O=c1oc2cc(O)ccc2cc1-c1ccc(F)cc1 | 50.3% (active) | 56
CCCCNC(=O)N(O)C1N(/N=C/c2ccc(N(C)C)cc2)C(=S)SC1(C)C (centres undefined) | 6.7% (inactive) | –
O=C(CN1CCN(C(=S)NC2CCCC2)CC1)Nc1ccc(Oc2ccccc2)cc1 | -21.3% (inactive) | –
FC(F)(F)Oc1ccc(-c2cn3cccnc3n2)cc1 | 24.2% (inactive) | –
CCOC(=O)c1c(C)[nH]c(C(=O)NCc2ccccc2OC)c1C | 21.6% (inactive) | –
Oc1ccccc1C1=NN(c2ccccc2)C(c2ccccc2)C1 (centres undefined) | 11% (inactive) | –
Nc1c(NCCc2ccccc2)c2ccccc2oc1=O | 6.6% (inactive) | –
CC(C)(C)OC(=O)c1c(N)n(CCCN2CCCC2=O)c2nc3ccccc3nc12 | 62.9% (active) | 40.3
CCc1nn(CCCC(=O)NCc2ccc(C)cc2)c(=O)c2cc3occc3n12 | -4.3% (inactive) | –
O=C(c1cccnc1)N1CCN(S(=O)(=O)c2cccs2)CC1 | -2% (inactive) | –

SMILES | inhibition | inhibition (average of repeat tests) [%]
Cc1ccc2nc(-c3ccncc3)cc(C(=O)Nc3ccc4c(c3)OCCO4)c2c1 | 23.4% (inactive) | –
O=[N+]([O-])c1cc(S(=O)(=O)Nc2cccc(Cl)c2)ccc1N=Nc1c(O)[nH]c2ccccc12 | 67.7% (active) | –
CCC(=O)Nc1c(S(=O)(=O)c2ccccc2)c2nc3ccccc3nc2n1Cc1ccccc1 | 98.2% (active) | –
O=C(Nc1ccc(Br)cc1)c1cc(S(=O)(=O)Nc2ccccn2)ccc1Cl | 3.5% (inactive) | –
COc1ccc(S(=O)(=O)Nc2ccc(O)c(Sc3nc4ccccc4s3)c2)cc1 | -0.5% (inactive) | –
COC(=O)CNC(=O)c1cc(-c2ccncc2)nc2ccccc12 | 0.8% (inactive) | –
COc1cc(C2C(C(=O)Nc3ccc(F)cc3)=C(C)Nc3nc(CCCO)nn32)cc(OC)c1OC (centres undefined) | 11.3% (inactive) | –
CC(=O)Nc1cc2ccc(OC(C)=O)cc2oc1=O | 43.7% (inactive) | –
O=C(NCCCn1ccnc1)C1CCCN(S(=O)(=O)c2cc(Cl)ccc2Cl)C1 (centres undefined) | -5.4% (inactive) | –
CCOC(=O)c1c(-c2ccccc2)oc2cc(Br)c(O)c(C=O)c12 | -19% (inactive) | –
Cc1c(C)c(C)c(S(=O)(=O)N2CCC3(CC2)OCCO3)c(C)c1C | 0.4% (inactive) | –
O=C(O)c1ccc(Cn2c(=S)[nH]c3cc(Cl)ccc3c2=O)cc1 | 1.5% (inactive) | –
O=C(N/N=C/c1cc(Cl)cc([N+](=O)[O-])c1O)C(O)(c1ccccc1)c1ccccc1 | -22% (inactive) | –
Cc1ccc(NC(=O)C2CCCN2S(=O)(=O)c2cccc3cccnc23)c(C)c1 (centres undefined) | 4.8% (inactive) | –
CC(O)c1ccc(OCCN(C)c2ccccn2)cc1 (centres undefined) | 20.8% (inactive) | –
CCc1nnc(NC(=O)/C=C/c2ccc(C)o2)s1 | 7.9% (inactive) | –
O=C(Nc1ccc(S(=O)(=O)Nc2nccs2)cc1)c1cc(-c2ccncc2)nc2ccccc12 | 50% (active) | –
CCc1ccc(-c2cc(C(=O)NCc3ccco3)c3ccccc3n2)s1 | 59.3% (active) | –
CCOc1ncccc1C(=O)NCCc1ccc(OC)cc1 | -5.7% (inactive) | –
O=C(O)c1ccccc1NC(=O)c1ccccc1-c1ccccc1C(=O)O | 9% (inactive) | –
Cc1sc2ncn(CC(=O)NCCN(C)C)c(=O)c2c1S(=O)(=O)N1CCC(C)CC1 | -5.2% (inactive) | –
CCCCCC(=O)Nc1ccc(S(=O)(=O)Nc2ccc(Cl)nn2)cc1 | 2.3% (inactive) | –
Cc1cc(OC(C)C(=O)NC2CC(C)(C)NC(C)(C)C2)c2c(C)cc(=O)oc2c1 (centres undefined) | 33.5% (inactive) | –

SMILES | inhibition | inhibition (average of repeat tests) [%]
COc1ccc(-n2nc(C(=O)NCC(=O)N3CCC(C(N)=O)CC3)c3ccccc3c2=O)cc1OC | -4.6% (inactive) | –
c1coc(-c2nc3nc4ccccc4n3nc2-c2ccco2)c1 | 90.5% (active) | –
CCOCc1nnc(NC(=O)CCS(=O)(=O)Cc2ccccc2)s1 | 0.9% (inactive) | –
Cc1ccc(-c2nc(SCC(=O)Nc3ccccc3OC(F)F)c3c(C)c(C(=O)O)sc3n2)cc1 | 77.1% (active) | –
O=[N+]([O-])/C=C/c1ccc2c(ccn2Cc2ccccc2)c1 | 19.7% (inactive) | –
O=C1/C(=C/c2coc3ccc(O)cc3c2=O)SC(=S)N1c1ccccc1 | 57% (active) | 34.2
O=c1c(-c2ccccc2)coc2cc(O)ccc12 | 20.1% (inactive) | –
Cc1ccc(NS(=O)(=O)c2ccc3c(c2)n(C)c(=O)c(=O)n3C)c(C)c1 | 9% (inactive) | –
CC(C)c1ccc2c(c1)c(SC(C)(C)C)c(CC(C)(C)C(=O)O)n2Cc1ccc(Cl)cc1 | 52.2% (active) | –
COc1cccc(S(=O)(=O)NCc2ccc(C(=O)NCc3ccccn3)cc2)c1 | 0.6% (inactive) | –
Cc1nn(Cc2ccccc2)c(C)c1NS(=O)(=O)c1ccccc1 | 3.7% (inactive) | –
Cc1ccc(-n2ncc(C(=O)NC3CC3)c2C2CCN(C(=O)OC(C)(C)C)CC2)c(C)c1 | -2.6% (inactive) | –
CCOC(=O)N1CC=C2C(C#N)=C(N)C(C#N)(C#N)[C@H](c3cccs3)[C@H]2C1 | -13.8% (inactive) | –
O=C(NCCN1CCCC(O)C1)c1cc(COc2c(F)cccc2F)on1 (centres undefined) | 1.7% (inactive) | –
CC1CCN(S(=O)(=O)c2ccc3c(c2)n(C)c(=O)n3C)CC1 | 6.7% (inactive) | –
CCCC(=O)Nc1cccc(-c2cn3ccsc3n2)c1 | -25.1% (inactive) | –
Cc1cc2nc3c(=O)n(Cc4ccccc4)c(=O)[nH]c3nc2cc1N | 51.4% (active) | –
CC1CCCCC1NC(=O)CO/N=C/c1ccc(OC(F)F)cc1 (centres undefined) | -15.8% (inactive) | –
Cc1nc2c(c(=O)n1Cc1ccco1)c1nc3ccccc3nc1n2Cc1ccccc1 | 31.7% (inactive) | –
CC(C)NS(=O)(=O)c1ccc(OCC(=O)NC2CCCCCC2)cc1 | 2.1% (inactive) | –
COC(=O)c1cccc(C(=O)N2CCC(CCC(=O)NCc3ccc(F)cc3)CC2)c1 | 7.8% (inactive) | –
O=c1onc(-c2c(F)cccc2F)n1-c1ccccc1Cl | -6.5% (inactive) | –
CN1CCC(=O)N([C@H](CO)Cc2ccccc2)CC1 | 13% (inactive) | –

SMILES | inhibition | inhibition (average of repeat tests) [%]
CN(C)[C@@H]1C(=O)C(C(N)=O)=C(O)[C@@]2(O)C(=O)C3=C(O)c4c(O)ccc(Cl)c4[C@@H](O)[C@H]3C[C@@H]12 | 62.8% (active) | –
Cc1ccc(Nc2nc(Cl)c(C=O)s2)cc1 | 16.9% (inactive) | –
Cc1ccccc1N1CCN(C2CCCN(C(=O)c3cn4c(C)cccc4n3)C2)CC1 (centres undefined) | -1.6% (inactive) | –
CCC(C)(C)NC(=O)C(c1ccc(OC)cc1)N(C(=O)CCC(=O)Nc1cc(C)on1)c1ccc(OC)cc1OC (centres undefined) | 6% (inactive) | –
CCN1CC=C2C(C#N)=C(N)C(C#N)(C#N)[C@H](c3ccoc3)[C@H]2C1 | 67.7% (active) | –
O=C(Nc1ccc(S(=O)(=O)Nc2nccs2)cc1)c1cc(=O)[nH]c2ccccc12 | 30.5% (inactive) | –
NS(=O)(=O)c1ccc(CNC(=O)c2cccc(Oc3ccccc3)c2)cc1 | -2.7% (inactive) | –
Cc1cccc(N(CC(=O)N=Nc2c(O)[nH]c3ccccc23)S(C)(=O)=O)c1C | -5.8% (inactive) | –
CCOc1ccc(N(CC(=O)NCCc2ccc(F)cc2)S(=O)(=O)c2ccccc2)cc1 | -1.5% (inactive) | –
Cc1cc(C)nc(N/N=C/c2c(CO)cnc(C)c2O)n1 | -3.1% (inactive) | –
COc1ccc(-c2nn(-c3ccccc3)cc2/C=C2/SC(=S)N(CCCC(=O)O)C2=O)c(C)c1 | 44.1% (inactive) | –
COc1ccc(C(=O)CC(=O)c2ccc(C)cc2)c(O)c1 | -0.3% (inactive) | –
Cc1nn(C)c(Cl)c1CN1CCC(n2nccc2NC(=O)C2CCCC2)CC1 | 3.6% (inactive) | –
Cc1cccc(C)c1N1C(=O)CN(Cc2ccccc2)C1=S | 3.1% (inactive) | –
CC(C)(C)c1ccc(C(=O)NCCn2c(N)c(C#N)c3nc4ccccc4nc32)cc1 | 27.7% (inactive) | –
COc1ccc(C2NC(=O)N(C)C(C)=C2[N+](=O)[O-])cc1 (centres undefined) | -5.6% (inactive) | –
Brc1ccccc1C1Nc2cccc3cccc(c23)N1 | 69.7% (active) | –
COc1cc(C(=O)Nn2c(CC(C)C)nc3ccccc3c2=O)cc(OC)c1OC | 7.6% (inactive) | –
COc1ccc(C(=O)Nc2ncc3c(n2)-c2ccccc2CC3)cc1 | 6% (inactive) | –
COc1ccc(NC(=O)CNC(=O)Cn2ccc3ccccc3c2=O)c(OC)c1 | 7.3% (inactive) | –
CCN(CC)CCn1c(N)c(S(=O)(=O)c2ccccc2)c2nc3ccccc3nc21 | 11.7% (inactive) | –
